According to PubChem BioAssay AID1209 (Sanford-Burnham Center for Chemical Genomics, 2008):
The whole screen tested about 190,000 compounds, of which about 810 (0.43%) were called active. The entries come from a sample that favours actives as a whole. Unmarked numbers belong to inactive results. Cut-off read from the data, not from the text of the source: active = inhibition above about 50%; inactive = the rest.

The compounds below were run against Mannose-6-phosphate isomerase (Homo sapiens) (UniProt P34949) (assay: MPI enzyme activity inhibition – biochemical, fluorescence intensity, coupled assay, primary screen (AID 1209;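 note: plate controls were DMSO vehicle for no effect and wells lacking substrate for full effect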)). Conditions: purified PMI enzyme, at 20 µM, active compounds read high.
Sequence of Mannose-6-phosphate isomerase (Homo sapiens) (P34949 whole entry, looked up): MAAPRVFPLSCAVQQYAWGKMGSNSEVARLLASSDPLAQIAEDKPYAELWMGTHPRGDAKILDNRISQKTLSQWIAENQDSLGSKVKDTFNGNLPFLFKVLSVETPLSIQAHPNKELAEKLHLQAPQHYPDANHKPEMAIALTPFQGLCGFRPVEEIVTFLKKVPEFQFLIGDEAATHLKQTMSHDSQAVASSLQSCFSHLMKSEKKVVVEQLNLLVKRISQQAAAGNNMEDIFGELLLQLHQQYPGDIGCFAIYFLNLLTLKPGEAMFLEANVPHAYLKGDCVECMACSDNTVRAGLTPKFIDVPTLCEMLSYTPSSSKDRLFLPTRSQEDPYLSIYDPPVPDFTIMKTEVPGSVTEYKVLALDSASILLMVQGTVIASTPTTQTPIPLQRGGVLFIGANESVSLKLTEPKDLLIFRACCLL
Compound `COc1ccc(CN2C(=O)c3ccccc3C2C(=O)NCCc2ccccc2)c(OC)c1` (stereo unspecified) has an inhibition of 17.9%.
In the case of `N#Cc1ccc(N=c2ssnc2Cl)cc1`, the inhibition is reported as 81.2% (active).
With `CC(/C=C/c1ccccc1)NC(N)=O` (stereo unspecified) the inhibition was -3.3%.
`COC(=O)c1cccc(NC(=O)CCc2cc(OC)c(OC)c(OC)c2)c1` was tested, and the inhibition was -5.4%.
With `Oc1c(CN2CCOCC2)ccc2ccccc12` the inhibition was 50.8% (active).
`CN(C)C(=O)CCSc1nnc(-c2ccncc2)o1` showed an inhibition of -4.7%.
With `COc1ccc(NC(=S)Nn2cnnc2)cc1OC` the inhibition was 61.2% (active).
`CC1=CC(C)(C)Nc2ccc(OC(=O)CN3C(=O)CCC3=O)cc21` showed an inhibition of 22%.
`COc1ccc2c(c1)c(=O)c(C(=O)c1ccc(C)cc1)cn2CC(=O)Nc1ccc(F)cc1` was tested, and the inhibition was 3.6%.
Compound `OCCCNC(=S)Nc1ccc2nccnc2c1` has an inhibition of -2.7%.
Compound `O=S(=O)(NCCSCc1c(Cl)cccc1Cl)c1ccc2c(c1)OCCO2` has an inhibition of 2.4%.
In the case of `CCCCOc1ccc(C(=O)N/N=C/c2ccc(OCCN3CCCCC3)c(OC)c2)cc1`, the inhibition is reported as 5.7%.
For `c1ccc(-c2csc(Nc3ncccn3)n2)cc1`, the inhibition was -2.2%.
`OCCN1CCN(C(c2cccs2)c2ccc3cccnc3c2O)CC1` (stereo unspecified) was tested, and the inhibition was 50.8% (active).
With `O=C(NC(Cc1c[nH]c2ccccc12)C(=O)N/N=C/c1ccc(Cl)cc1)c1cccs1` (stereo unspecified) the inhibition was 18.1%.
For `COC(=O)c1cc(-c2ccccc2)n[nH]1`, the inhibition was 7.7%.
Work on `O=C(COc1ccc(Cl)cc1)NCc1nnc(SCC(=O)N2CCCCCC2)o1` yielded an inhibition of 3.1%.
Work on `CN1CCC(N(C)C(=O)/C=C/c2cn(-c3ccccc3)nc2-c2cccs2)CC1` yielded an inhibition of -5.9%.
With `Cc1cccc(Nc2c([N+](=O)[O-])c(=O)n(C)c3ccccc23)c1` the inhibition was 2.7%.
With `O=C(Nc1ccccc1Cl)N1CCN(C/C=C/c2ccccc2)CC1` the inhibition was -2%.
In the case of `COc1cc(OC)cc(C(=O)NNC(=S)Nc2ccc(S(N)(=O)=O)cc2)c1`, the inhibition is reported as -10.4%.
Compound `C=C(C)CNC(=S)Nc1cccc2cnccc12` has an inhibition of 14.2%.
For `CCc1ccc(O)c(N=Cc2cccc(C)c2O)c1`, the inhibition was 18.5%.
In the case of `COc1ccc(N2CCN(S(=O)(=O)c3cccc(C(F)(F)F)c3)CC2)cc1`, the inhibition is reported as -0.4%.
Work on `CCOC(=O)c1ccc(N=c2scc(C)n2CC)cc1` yielded an inhibition of -8.8%.
Compound `CN=c1scc(C)n1/N=C/c1ccc(O)cc1` has an inhibition of 12.4%.
`Cc1ccccc1C(=O)c1c[nH]c(C(=O)N2CCN(c3ccccc3F)CC2)c1` gave an inhibition of 7.5%.
`CCCC(=O)n1nc(-c2cccnc2)nc1NCc1ccc(OC)cc1` was tested, and the inhibition was 86.5% (active).
`C/C(=C\C(=O)Nc1nccs1)c1ccccc1` showed an inhibition of 9.8%.
Work on `C=CCn1c(SCC(=O)Nc2nc(C)cs2)nnc1C(NC(=O)c1ccccc1)C(C)C` (stereo unspecified) yielded an inhibition of 5.4%.
`COC(=O)c1ccc(C2C(Oc3ccc(OC)cc3)C(=O)N2CCc2ccc(OC)c(OC)c2)cc1` (stereo unspecified) was tested, and the inhibition was 52% (active).
`O=C(CSc1nnc(-c2ccc(OC(F)F)cc2)o1)N1CCOCC1` was tested, and the inhibition was -4.5%.
With `CCOc1ccc(CNc2ccc(CNc3ncn[nH]3)cc2)cc1` the inhibition was 9.7%.
In the case of `COC(=O)C1=NN(c2ccccc2)C2(S1)SC(C(C)=O)=C(C)N2c1ccccc1` (stereo unspecified), the inhibition is reported as 9.2%.
Work on `CCOc1ccc(S(=O)(=O)NCc2ccccc2)cc1C(N)=O` yielded an inhibition of 8.4%.
For `Nc1ccccc1N=c1ssnc1Cl`, the inhibition was 61.4% (active).
For `COc1ccc(OCCCNCCc2ccccc2)cc1`, the inhibition was -2.5%.
For `COc1ccc(C(=O)CNc2ccccc2C#N)cc1`, the inhibition was -2.6%.
For `CN(Cc1cccnc1)C(=O)CNC(=O)c1ccc(Cl)cc1Cl`, the inhibition was -2.4%.
`CC(C)N(CC#CCC(O)(c1ccccc1)C1CCCC1)CCO` (stereo unspecified) was tested, and the inhibition was 58.1% (active).
`CCOC(=O)C1CCN(Cc2ccc(OC)c(C)c2OC)CC1` gave an inhibition of -4.3%.
`COc1ccc(NC(=O)/C=C/c2ccc(OC)c(OC)c2)cn1` showed an inhibition of -4.6%.
`C=CCNc1nc2c(c(=O)[nH]c(=O)n2C)n1CCCCC` showed an inhibition of 2.9%.
With `COc1ccc(-n2nc([N+](=O)[O-])c(=NCCc3ccccc3)n2O)cc1` the inhibition was 10%.
With `O=C(CCNc1ccc(Cc2ccncc2)cc1)c1ccc([N+](=O)[O-])cc1` the inhibition was 64.4% (active).
`C=CCN1C(=O)/C(=C/c2ccc(OC(C)=O)c(OCC)c2[N+](=O)[O-])SC1=S` was tested, and the inhibition was 41.3%.
In the case of `CCOCCCNC(=O)CCC(=O)NNc1nc2ccccc2c2nc(C)nn12`, the inhibition is reported as 57.5% (active).
`COc1ccc(C(c2sc3nc(C)nn3c2O)N2CCc3ccccc3C2)cc1` (stereo unspecified) was tested, and the inhibition was 72.5% (active).
`COCCNC(=O)/C(C#N)=C\c1ccc(CNS(=O)(=O)c2ccc(C)cc2)o1` showed an inhibition of 6.2%.
For `O=c1[nH]c2cc3c(cc2cc1C(c1nnnn1CC1CCCO1)N1CCCC1)OCO3` (stereo unspecified), the inhibition was -6.3%.
In the case of `Cc1ccc(C)n1-c1cc(S(=O)(=O)N2CCOCC2)ccc1N1CCCC1`, the inhibition is reported as 9.8%.
With `NC(=O)[C@@H]1CCNc2c(I)cc([N+](=O)[O-])cc2C(=O)N[C@@H](CO)C(=O)N[C@@H](Cc2ccc(O)cc2)C(=O)N1` the inhibition was -42.9%.
In the case of `Cc1cccc(NCCC(=O)c2ccc([N+](=O)[O-])cc2)c1C`, the inhibition is reported as 76.2% (active).
For `O=C(NCc1ccccn1)Nc1cccc(NC(=O)NCc2ccccn2)c1`, the inhibition was 14.5%.
`Cc1ccc(NC2=C/C(=N\S(=O)(=O)c3cccs3)c3ccccc3C2=O)c(C)c1` gave an inhibition of 0.2%.
For `O=C(c1cc(-c2ccco2)on1)N1CCN(c2ccccc2)CC1`, the inhibition was 53.5% (active).
Work on `O=c1[nH]n(-c2ccccc2)c(=O)c2ccccc12` yielded an inhibition of 6.7%.
For `COC(=O)c1ccc(Sc2ccc(F)cc2)c(N)c1`, the inhibition was 11.4%.
`CCc1ccc(NC(=S)Nn2cnnc2)cc1` was tested, and the inhibition was 54.2% (active).
Compound `C=CCOC(=O)C1=C(C)NC(=S)NC1/C=C/c1ccccc1` (stereo unspecified) has an inhibition of 2.3%.
`O=C1CN(C(=O)CSc2nc(-c3ccccc3)cs2)c2ccccc2N1` gave an inhibition of -3.1%.
`CCc1ccc(NC(=O)c2ccccc2SC)cc1` was tested, and the inhibition was 7.2%.
`COc1ccc(NC(=O)c2ccc(S(=O)(=O)N3CCOCC3)cc2)c(OC)c1` was tested, and the inhibition was 7.2%.
In the case of `c1ccc(-c2nnc3sc(CN4CCC5(CC4)OCCO5)cn23)cc1`, the inhibition is reported as 10.9%.
With `Oc1c(C(c2ccccn2)N2CCOCC2)ccc2cccnc12` (stereo unspecified) the inhibition was 60.9% (active).
With `c1ccc(-c2ccc(C3=Nn4c(Cn5nnc6ccccc65)nnc4SC3)cc2)cc1` the inhibition was 50.3% (active).
Compound `NC(=S)Nc1cccc2cnccc12` has an inhibition of 16.4%.
In the case of `Cc1sc(NC(=O)CSc2nnnn2C)c(C#N)c1C`, the inhibition is reported as 4.7%.
In the case of `Cc1ccc(C)c(C(=O)NC2CC(C)(C)NC(C)(C)C2)c1`, the inhibition is reported as 2.7%.
With `Cc1c(NC(=O)CCC2CCCCC2)c(=O)n(-c2ccccc2)n1C` the inhibition was -13.7%.
`CCOCc1nnc(NC(=O)CSc2ccccc2)s1` showed an inhibition of 6.1%.
With `Cc1ccc(S(=O)(=O)NC(N)=NCCc2ccc(Cl)cc2)cc1C` the inhibition was 15.4%.
Compound `O=C(CSc1nnc(-c2ccccc2F)o1)OCc1ccccc1` has an inhibition of -0.7%.
`CC(=O)c1c(C)oc2c1C(=O)c1ccccc1C2=O` was tested, and the inhibition was 0.2%.
For `COCCCNC(=O)CCC(=O)NNc1nc2ccccc2c2nc(C)nn12`, the inhibition was -1.5%.
In the case of `CCc1cc(C(=O)Cc2cnn(-c3ccccc3)c2)c(O)cc1O`, the inhibition is reported as 11.4%.
In the case of `O=C(NNc1ccccn1)C(c1ccccc1)c1ccccc1`, the inhibition is reported as 50.2% (active).
With `CCn1c(SCC(=O)N/N=C/c2ccc(OC)c(OC)c2)nc2ccccc21` the inhibition was 8.4%.
`O=c1[nH]cnc2c1sc(=S)n2-c1ccccc1` was tested, and the inhibition was 50.7% (active).
For `COc1ccc(C2=Nn3c(nnc3-c3ccco3)SC2)cc1`, the inhibition was -15.3%.
For `CCCCCCCNC(=O)COc1ccc2c(c1)C(=O)CC(C)(C)O2`, the inhibition was 2.9%.
`CCOC(=O)c1c(N)sc2c1CCCC2` gave an inhibition of 5.6%.
`CCOC(=O)N1CCN(C(=O)C2CCN(S(=O)(=O)N(CC)CC)CC2)CC1` was tested, and the inhibition was -12%.
For `CC(NC(=O)c1ccc(C(F)(F)F)cc1)C(c1ccccc1)N1CCOCC1` (stereo unspecified), the inhibition was -8.2%.
`O=C(Nc1ccccc1OC(F)F)c1ccccc1` showed an inhibition of 10.6%.
`Cc1ccc(NC(=S)N(CCCN2CCC(C)CC2)Cc2ccco2)cc1` was tested, and the inhibition was 81.3% (active).
With `COc1ccc(C2CC2/C(C)=N/OC(=O)c2cccs2)cc1` (stereo unspecified) the inhibition was -5.4%.
`Cc1nc2ccc(NC(=S)NCCCO)cc2nc1C` gave an inhibition of -27.3%.
`Cc1cc(C)c(S(=O)(=O)/N=C2/C=C(SCC(=O)O)C(=O)c3ccccc32)cc1C` gave an inhibition of -23.3%.
`Oc1ccc(CN2CCCCC2)c2cccnc12` gave an inhibition of 43.3%.
`Cc1cc2c(cc1C)CSC(c1c(O)ccc3ccccc13)SC2` showed an inhibition of 21.9%.
With `CCOC(=O)c1c2ccc(OCC(=O)N/N=C/c3ccccc3C(F)(F)F)cc2n2ccccc12` the inhibition was 59.8% (active).
`COc1c(C(O)CC(C)C)ccc2c1C(=O)OCc1cc(C)cc(O)c1O2` (stereo unspecified) showed an inhibition of 23.7%.
`Cc1nc([N+](=O)[O-])nn1C12CC3CC(CC(Cl)(C3)C1)C2` was tested, and the inhibition was 4.8%.
In the case of `CC(=O)Nc1ccc(S(=O)(=O)N2CC3(C)CC2CC(C)(C)C3)cc1` (stereo unspecified), the inhibition is reported as 12.4%.
`CCOC(=O)c1cc2n(c1/N=C/N(C)C)-c1ccccc1C2=O` was tested, and the inhibition was 55.7% (active).
`Cc1nc2cc(NC(=O)N3CCCCC3)ccc2n1C` was tested, and the inhibition was 16.1%.
For `CN1CCc2cccc3c2[C@H]1Cc1ccc(O)c(O)c1-3`, the inhibition was 79.7% (active).
Work on `O=C(CSc1nccc(-c2ccc(Br)cc2)n1)NCCc1ccccc1` yielded an inhibition of 0.8%.
In the case of `COc1ccc(N=C2C(=O)Nc3ccccc32)cc1`, the inhibition is reported as 12.5%.
`CN(c1ccccc1)S(=O)(=O)c1cccc(C(=O)NNC(=O)c2ccccc2)c1` gave an inhibition of 7.8%.
